The values below come from the OligoGym collection.
Further: reference of the scale not given here.

The target in one experiment is HHATL. The experiment is described as follows: pooled miR-30 sensor sort-seq; sequence = guide strand. The following applies: shRNA.
The sequence TTGGCGAACTTGAGGTCGCTGG gave a sensor-assay potency score (higher = more potent) of -0.951.

In turn, TTGTACATGATGATGGCCCAGA registered a sensor-assay potency score (higher = more potent) of -0.478.

Regarding ATATTTGCAAAGCCAGTCGTTG, the sensor-assay potency score (higher = more potent) was -0.866.

The sequence TACACATATTTGCAAAGCCAGT displayed a sensor-assay potency score (higher = more potent) of -1.98.

TCAGCCACATCCATCTTCCGGC yielded a sensor-assay potency score (higher = more potent) of -0.0987.

TTAGCAAACAGCACATGTCCGG: the sensor-assay potency score (higher = more potent) was -0.577.

Consider TAGAAGTTGTACTTGAGCAGGT, for which the sensor-assay potency score (higher = more potent) amounted to 0.918.

TTTGGGGCAACCATCGTGCAGA: the sensor-assay potency score (higher = more potent) is -0.825.

TACACAGCATACATCCAGGAGC registered a sensor-assay potency score (higher = more potent) of -1.03.

Sequence TAGAGTGCGGTGATGCACTTGG returned a sensor-assay potency score (higher = more potent) of 0.641.

The next experiment deals with HIC1. Described as above. The following applies: shRNA.
As to TACAGCTCGGCGCAGTGCGTGT, the sensor-assay potency score (higher = more potent) is -1.35.

Turning to TTGCGTTGCTGTGCGAACTTGC, the sensor-assay potency score (higher = more potent) is -0.297.

As for TGCTCTTGTAGTCGTCGCCGTC, the sensor-assay potency score (higher = more potent) was -0.864.

In the case of TTCAGCTGCTCAGAGCTGGGGA, the sensor-assay potency score (higher = more potent) is -0.306.

TGAGGTTGCGTTGCTGTGCGAA showed a sensor-assay potency score (higher = more potent) of -0.814.

For TTGTCGCACGACGCGCAGCGGT, the sensor-assay potency score (higher = more potent) was -1.62.

In turn, ATCGTGTCCAGCATCGTCTGCC had a sensor-assay potency score (higher = more potent) of -0.128.

In turn, TTGTAGTCGTCGCCGTCGCCGC came in with a sensor-assay potency score (higher = more potent) of -1.19.

Turning to TAGTCGTCGCCGTCGCCGCCCG, the sensor-assay potency score (higher = more potent) was -0.822.

In the case of TTGTAGCTCTTGTCGCACGACG, the sensor-assay potency score (higher = more potent) is -1.22.

Take TTCTTGGACAGGTCCAGGCCAC: the sensor-assay potency score (higher = more potent) was -0.94.

A further experiment addresses HINT3. Described as above. Particulars: shRNA.
TTTTCCAACAGTTACCATGTTC: the sensor-assay potency score (higher = more potent) is -0.723.

TATCATATATATAAAATCCTTA registered a sensor-assay potency score (higher = more potent) of -0.582.

The sequence TCTTAGGAAACAGACATTCAGA yielded a sensor-assay potency score (higher = more potent) of -1.03.

The sequence TTGATTAACAGAATTTGTCTTA gave a sensor-assay potency score (higher = more potent) of 0.577.

For TACCACTTCATGCTGAACCAAG, the sensor-assay potency score (higher = more potent) is -0.805.

With TTCTACTTGATCTTTCCTTAGA, the sensor-assay potency score (higher = more potent) is -0.545.

As to TTGACTCTATAAACCAACTTGG, the sensor-assay potency score (higher = more potent) was -0.569.

Take ATTGACTCTATAAACCAACTTG: the sensor-assay potency score (higher = more potent) was -0.483.

Sequence TATCTTTGAAGCAAATTAGGTC yielded a sensor-assay potency score (higher = more potent) of -0.138.

Take TATAACTGACTACTTACTGAGA: the sensor-assay potency score (higher = more potent) is -0.693.

On to TAACTGACTACTTACTGAGAAA, for which the sensor-assay potency score (higher = more potent) was -1.61.

Sequence TTTGAAGCAAATTAGGTCCTCA had a sensor-assay potency score (higher = more potent) of 0.444.

The next experiment addresses HIP1R. The experiment is described as above. The following applies: shRNA.
For TTCTTGGTGGTTACACTTCGGG, the sensor-assay potency score (higher = more potent) is -1.05.

Consider TACCTCATCTGTCACCTCCAGG, for which the sensor-assay potency score (higher = more potent) is -0.947.

Sequence TTGGTGGTTACACTTCGGGGGG showed a sensor-assay potency score (higher = more potent) of -1.01.

Turning to TTGAAGTACAGCATGTCGGAGG, the sensor-assay potency score (higher = more potent) is -0.0916.

For TTGAGGTGGAAGGAGATCTTGG, the sensor-assay potency score (higher = more potent) is -0.812.

Regarding TTTGTCAAGCTGGTGGTCCTGT, the sensor-assay potency score (higher = more potent) was found to be 0.332.

TTGAGCTGTCGGAAAACTGATT: the sensor-assay potency score (higher = more potent) was -1.02.
